# Results filed as inconclusive are left out. Activity calls are given as the source filed them. Calls follow the shape of the dose curve; as a rule, active = well fitted activation curve with a large enough effect; inconclusive = small, poorly fitted or top-dose-only effect; inactive = no such curve, though single readings can be large or run the other way.
# Target: Cellular tumor antigen p53 (Homo sapiens) (UniProt P04637)
# Assay: Primary qHTS for small molecule compounds that upregulate eGFP-tagged delta133p53alpha (in N-terminal) cells. (AID 2060322);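 also: cells pre-induced with doxycycline then dosed without doxycycline; series mostly up to about 56 µM; 0% = DMSO vehicle and 100% = reference activator; nearly all actives have a fitted effect of over 75% in size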
# Settings: NCI-H358 eGFP-delta133p53alpha fluorescence, 24 h; activation: hits give high values
# Summary of the method: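 NCI-H358 cells pre-induced 24 h with 10 ng/ml doxycycline for eGFP-delta133p53alpha, plated dox-free and exposed 24 h at 37C to titrated compounds. Fixed, Hoechst-stained; gated GFP peak intensity by laser scanning cytometry, normalized to DMSO (0%) and 57.5 uM 5-azacytidine (100%).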
# Cellular tumor antigen p53 (Homo sapiens), sequence (P04637 whole entry, looked up): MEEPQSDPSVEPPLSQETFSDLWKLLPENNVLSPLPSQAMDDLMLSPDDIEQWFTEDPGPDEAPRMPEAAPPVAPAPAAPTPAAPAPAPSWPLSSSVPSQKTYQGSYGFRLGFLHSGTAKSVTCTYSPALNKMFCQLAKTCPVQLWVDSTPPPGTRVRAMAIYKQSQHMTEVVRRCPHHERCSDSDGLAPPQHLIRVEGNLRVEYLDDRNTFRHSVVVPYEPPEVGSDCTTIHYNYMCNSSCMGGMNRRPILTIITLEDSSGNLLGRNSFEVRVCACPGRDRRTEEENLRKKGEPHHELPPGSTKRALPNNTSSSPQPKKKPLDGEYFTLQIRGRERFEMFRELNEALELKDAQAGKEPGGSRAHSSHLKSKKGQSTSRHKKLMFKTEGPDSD
row,SMILES,activation
1,COc1ccccc1N1CCN(CC(O)COc2cc(OC)c(OC)c(OC)c2)CC1 (stereo unspecified),-6.21% (inactive)
2,CC(=O)O[C@]1(C(C)=O)CC[C@@H]2[C@@H]3C[C@H](C)C4=CC(=O)CC[C@]4(C)[C@H]3CC[C@@]21C,17.1% (inactive)
3,CN[C@H]1[C@@H](O)[C@@H]2O[C@@H]3O[C@H](C)CC(=O)[C@]3(O)O[C@@H]2[C@@H](NC)[C@H]1O,-7.34% (inactive)
4,COc1ccc(CN(CCN(C)C)c2ncccn2)cc1,5.08% (inactive)
5,CCCc1ncc(C(=O)O)s1,-8.37% (inactive)
6,NCc1ccc(S(N)(=O)=O)cc1,-15.9% (inactive)
7,CC[C@]12C=CCN3CC[C@@]4(c5cc([C@@]6(C(=O)OC)C[C@H]7C[C@@H](C(C)(F)F)CN(Cc8c6[nH]c6ccccc86)C7)c(OC)cc5N(C)[C@H]4[C@@](O)(C(=O)OC)[C@H]1OC(C)=O)[C@@H]32,-7.99% (inactive)
8,CC(C)(C)NC(=O)[C@H]1CN(Cc2cccnc2)CCN1C[C@@H](O)C[C@@H](Cc1ccccc1)C(=O)N[C@H]1c2ccccc2C[C@H]1O,18.3% (inactive)
9,CN1[C@@H]2CC(OC(=O)[C@H](CO)c3ccccc3)C[C@H]1[C@@H]1O[C@@H]12 (stereo partly specified),-10.7% (inactive)
10,CCOc1ccccc1O[C@H](c1ccccc1)[C@H]1CNCCO1,-13% (inactive)
11,C[C@@H]1O[C@@H](OC[C@H]2O[C@@H](Oc3c(-c4ccc(O)c(O)c4)oc4cc(O)cc(O)c4c3=O)[C@H](O)[C@@H](O)[C@@H]2O)[C@H](O)[C@H](O)[C@H]1O,-29.9% (inactive)
